From PubChem BioAssay AID1053174 (Broad Institute, 2014) come the findings set out here.

Among all 1,500 compounds or so, about 140 (9.3%) were called active. No rule for the calls is given here. A selection follows.

A short description of this assay: AlphaScreen signal interference with preloaded methylated product, dose response, artefact control for NSD2 inhibitor project, biochemical, cherry-picked samples (AID 1053174). The note with it: AlphaScreen artifact counterscreen, preloaded methylated H4 peptide; series mostly up to 10 µM. A general note: In Alpha technology, singlet oxygen from a donor bead excites a nearby acceptor bead.
Take `COc1ccccc1N(C)S(=O)(=O)c1ccc(C(=O)NC2CCCCCC2)cc1`: the AC35 result is “inactive”.

Turning to `COc1ccc(S(=O)(=O)N2CCCC(C(=O)NCCCn3ccnc3)C2)cc1OC` (stereo unspecified), the AC35 result is “inactive”.

On to `Cc1ccc(-c2ccc(/C=N/NC(=O)CN3CCOCC3)o2)cc1[N+](=O)[O-]`, for which the AC35 entry was “inactive”.

Turning to `Cc1ccccc1-n1nc(C)c2c1N=C1C(Cl)=CC(Cl)=CN1C2c1ccc(C(=O)O)cc1` (stereo unspecified), the AC35 result is “inactive”.

Turning to `CC1CCN(CCC(=O)Nc2ccccc2)CC1`, the AC35 entry is “inactive”.

As for `C=CCn1c(=NC(=O)c2ccc(S(=O)(=O)N3CCCC3)cc2)sc2cc(NC(C)=O)ccc21`, the AC35 entry was “inactive”.

Consider `O=c1[nH]c(CN2CCOCC2)nc2cc(Cl)ccc12`, for which the AC35 entry is “inactive”.

As for `CCN1CCCC1CNc1ncnc2c1[nH]c1ccc(F)cc12` (stereo unspecified), the AC35 entry was “inactive”.

`CC(C)(C)CC(=O)Nc1nnc(SCC(=O)NCc2cccs2)s1`: the AC35 entry is “inactive”.

As for `CCOc1ccc(C(CC(=O)O)NC(=O)C23CC4CC(CC(C4)C2)C3)cc1OC` (stereo unspecified), the AC35 result was “inactive”.

In the case of `O=C(NCc1ccco1)c1nc(-c2ccccc2)n(-c2ccccc2)n1`, the AC35 entry was “inactive”.

For `O=C1Nc2cc(C(=O)N3CCC(N4CCCCC4)CC3)ccc2S/C1=C\c1ccccc1`, the AC35 entry is “inactive”.

In the case of `O=C(CN1C(=O)c2ccc([N+](=O)[O-])cc2C1=O)Nc1nnc(C2CC2)s1`, the AC35 entry is “inactive”.

Regarding `COc1cc(C(=O)Nn2c(O)c(C3=c4ccccc4=NC3=O)sc2=S)ccc1O`, the AC35 entry was “inactive”.

Consider `C=CCNCCCCOc1ccccc1`, for which the AC35 entry is “inactive”.

`Clc1ccc(C2=CSC3=Nc4cccc5cccc(c45)N23)cc1`: the AC35 entry is “inactive”.

For `O=C(CSc1nnc(-c2ccccc2O)o1)NC1CCCCC1`, the AC35 entry is “inactive”.

In the case of `Cc1cccc(OCCC(=O)Nc2ccccc2C(N)=O)c1`, the AC35 result was “inactive”.

With `Cc1ccc(/C=N/NC(=O)c2cc3ccccc3cc2O)o1`, the AC35 entry was “inactive”.

Regarding `Cn1ncc2c(Nc3cccc4ccccc34)ncnc21`, the AC35 result was “inactive”.

As to `C=CCc1cccc2cc(C(=O)Nc3ccc(NC(C)=O)cc3)c(=O)oc12`, the AC35 entry was “inactive”.

Turning to `Cc1ccc(S(=O)(=O)/N=C2\C=C(NS(=O)(=O)c3ccc(C)cc3)C(=O)c3ccccc32)cc1`, the AC35 was 9.17 µM (active).

In the case of `COc1ccc(NC(=O)C2Cc3c(-c4ccc(Cl)cc4)ccnc3O2)cc1` (stereo unspecified), the AC35 result is “inactive”.

With `COc1ccc(OC)c(-c2csc(-c3cccs3)n2)c1`, the AC35 result is “inactive”.

For `C/C(=N/NC(=O)CCc1ccccc1)c1ccco1`, the AC35 entry was “inactive”.

With `CCOc1ccccc1Nc1nnc(SCc2ccc(C(=O)OC)o2)s1`, the AC35 entry was “inactive”.

Take `CCC1=[N+]([O-])C(C)(/C(C)=N\O)N(O)C1(C)C` (stereo unspecified): the AC35 entry is “inactive”.

As for `O=C1C(Cl)=C(Oc2ccccc2)C(=O)c2ccccc21`, the AC35 entry was “inactive”.

With `CCN(CC)CCCNC(=O)c1cc(-c2cccc(Cl)c2)on1`, the AC35 entry was “inactive”.

Regarding `Cc1c(CC(=O)N2CCN(C(=O)C3COc4ccccc4O3)CC2)c(=O)oc2c(O)c(O)ccc12` (stereo unspecified), the AC35 result was “inactive”.

`CCOc1cc(/C=C/C(=O)OCC(=O)NCCN2C(=O)CSC2=O)ccc1OCC(C)C`: the AC35 entry is “inactive”.

For `NC1=CC(=O)C(=O)c2cccnc21`, the AC35 result is “inactive”.

In the case of `CCOC(=O)c1nnn(-c2nonc2OC)c1-c1ccccc1`, the AC35 result is “inactive”.

For `Cc1[nH][nH]c(=O)c1C(c1ccc(-c2ccc(Cl)cc2)o1)c1c(C)[nH][nH]c1=O`, the AC35 result is “inactive”.

Consider `CCOC(=O)c1c(C)[nH]c2c1-c1ccccc1C(=O)C2=O`, for which the AC35 entry was “inactive”.

Consider `O=c1ccc2c(-c3ccccc3S(=O)(=O)O)c3ccc(O)c(O)c3oc-2c1O`, for which the AC35 is 0.557 µM (active).

Turning to `Cc1ccnc(N2CCC(C(=O)NC3CCCCCC3)CC2)n1`, the AC35 entry is “inactive”.

For `COC(=O)CCCCC1=CCC2C(=O)C=C(O)C2C1` (stereo unspecified), the AC35 result is “inactive”.

Regarding `C(=N/Nc1cc(N2CCOCC2)nc(N2CCOCC2)n1)/c1ccccc1`, the AC35 entry is “inactive”.

Regarding `CC(=O)N(C1=C(Cl)C(=O)c2ccccc2C1=O)c1ccc(C(=O)O)cc1`, the AC35 entry is “inactive”.

For the molecule `Cc1ccc(C(=O)Cn2cc([N+](=O)[O-])nc2C)cc1`, the AC35 result is “inactive”.

On to `Oc1ccc(CNc2ccccc2O)cc1`, for which the AC35 result was “inactive”.

In the case of `Cc1[nH][nH]c(=O)c1C(c1ccc2c(c1)OCO2)c1c(C)[nH][nH]c1=O`, the AC35 result was “inactive”.

Take `COc1ccc(NC(=O)Cn2nnc(C(=O)NCCc3ccc(OC)c(OC)c3)c2N)cc1`: the AC35 entry was “inactive”.

With `CCN(CC)S(=O)(=O)c1ccc(N2CCN(C)CC2)c(NC(=O)Nc2ccccc2F)c1`, the AC35 result is “inactive”.

Regarding `CS(=O)(=O)N(CC(=O)NCc1ccco1)c1ccc2c(c1)OCO2`, the AC35 result is “inactive”.

Turning to `O=C1C=CC(=O)N1c1ccc(N2CCCCC2)cc1`, the AC35 result is “inactive”.

Regarding `O=[N+]([O-])c1ccccc1Nc1ccc(O)cc1`, the AC35 entry is “inactive”.

Take `CCN(CC)CCOc1ccc2c(c1)C(=NNC(=O)c1ccccn1)c1cc(OCCN(CC)CC)ccc1-2`: the AC35 entry was “inactive”.

Take `CC(=O)c1cc(-c2ccccc2)n(CC(=O)NC2CCCCC2)c1C`: the AC35 entry was “inactive”.

Turning to `COCC(C)n1c(SCC(=O)NC2CCCCC2C)nc2ccccc2c1=O` (stereo unspecified), the AC35 entry was “inactive”.

For the molecule `O=C(CNC(=O)c1ccccc1)Oc1ccc([N+](=O)[O-])cc1`, the AC35 entry was “inactive”.

Regarding `O=C(Cn1cc(C(F)(F)F)ccc1=O)Nc1ccc2c(c1)OCCO2`, the AC35 result is “inactive”.

For the molecule `Cc1[nH]n(-c2ccccc2)c(=O)c1N=Nc1ccccc1C(=O)N1CCCCC1`, the AC35 entry is “inactive”.

Consider `CCN(CC)CCCC(C)n1c2nc(=O)[nH]c(=O)c-2nc2cc(Cl)ccc21` (stereo unspecified), for which the AC35 entry was “inactive”.

In the case of `O=C(NNC(=O)c1ccc(Cl)nc1)c1ccc(Br)cc1`, the AC35 entry is “inactive”.

As for `Cc1sc2ncnc(SCC(=O)Nc3ccc(CN4CCCC4)cc3)c2c1C`, the AC35 result was “inactive”.

Consider `N#Cc1ccc(CSc2ncccn2)cc1`, for which the AC35 result is “inactive”.

On to `Cc1ccc(S(=O)(=O)N(C)C)cc1NC(=O)/C=C/c1cccs1`, for which the AC35 entry was “inactive”.

With `COC(=O)c1nc(NC(=O)c2ccccc2)n[nH]1`, the AC35 result was “inactive”.

As to `Cc1cc(=O)[nH]c(N/N=C/c2c(C)nn(-c3ccccc3Cl)c2Cl)n1`, the AC35 entry was “inactive”.

As for `CN(C(=O)CN1C(=O)S/C(=C\c2ccccc2F)C1=O)C1CCS(=O)(=O)C1` (stereo unspecified), the AC35 result was “inactive”.

With `CCNC(=O)C1(C)CCCN(C(=O)c2ccc3ccccc3n2)C1` (stereo unspecified), the AC35 entry is “inactive”.

In the case of `O=C(/C=C/c1ccc(Cl)cc1Cl)NCc1ccco1`, the AC35 entry was “inactive”.

Take `CCOC(=O)c1c(C)[nH]c(C(=O)NCCN2CCOCC2)c1C`: the AC35 entry was “inactive”.

For the molecule `COC(=O)[C@H](Cc1ccccc1)NC(=O)Nc1ccc(S(N)(=O)=O)cc1`, the AC35 result is “inactive”.
